uPA generation = qHTS for Inhibitors of Cell Surface uPA Generation | cell surface uPA generation assay, qHTS | Potency, µM (doses to about 38.3 µM), inactives show at the top dose activity change, negative = inhibition, usual class: inhibitors | 0.31% of 330,000 active; active = well fitted inhibition curve with a large enough effect; tested in mouse RAW 264.7 cells; note: potency is the fitted concentration of half-maximal effect; % is set by controls: 0 for no effect and ±100 for the full control effect; nearly all actives have a fitted effect of over 55% in size
ASM inhibitor = Inhibitors of Secretory Acid Sphingomyelinase (S-ASM): qHTS; Potency, µM (titrated, usually from 57.5 µM), for inactives: at the top dose activity change, negative = inhibition, actives largely listed as inhibitors; 0.006% of 340,000 active; Sphingomyelin phosphodiesterase (Homo sapiens), P17405; placental ASM, HMU-PC fluorogenic substrate, 60 min; note: potency is the fitted concentration of half-maximal effect
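qHTS format. ASM enzyme prepared from human placenta hydrolyses the fluorogenic substrate HMU-PC0 (9 uM final) over 60 min at 37 °C after a 10 min compound preincubation.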
hERG WT inh = qHTS for Inhibitors of KCHN2 3.1: Wildtype qHTS; Voltage-gated inwardly rectifying potassium channel KCNH2 (Homo sapiens), Q12809; U2OS, BacMam KCNH2, thallium flux FluxOr; hits give low values; activity change, % at 1.84 µM; 0.37% of 340,000 active;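 active = maximum activity change below -70%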; note: % is set by controls: 0 for no effect and ±100 for the full control effect
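U2OS cells transduced with wild-type KCNH2 virus are loaded with FluxOr dye for 45 min, and thallium flux is measured in kinetic reads before and after stimulation buffer. Rate constants are normalized to DMSO controls.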
p53 reactivator = qHTS assay for re-activators of p53 using a Luc reporter; H1299 p53-A138V BP100-luciferase reporter, luminescence, 24 h; Potency, µM (top dose mostly 92.2 µM), for inactives: at the highest dose activity change, positive = activation, actives largely listed as activators; 0.063% of 320,000 active; AID 504706, 2011; note: potency is the fitted concentration of half-maximal effect; % of control where 0% means no effect; nearly all actives have a fitted effect of over 45% in size
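p53-null H1299 cells stably carrying temperature-sensitive p53-A138V and a BP100-luciferase reporter were pinned with compounds (4-point, 1:5 series) and held 24 hrs at 37 deg C. Luminescence was read 10 min after detection reagent.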
MmCpn inh = Inhibitors of TCP-1 ring complex (TRiC) of Methanococcus maripaludis (MmCpn): qHTS. Chaperonin Mm-Cpn (Methanococcus maripaludis). purified Mm-Cpn ATPase, ADP Transcreener TR-FRET. Potency, µM (series often up to 76.9 µM), for the others: at the highest dose activity, negative = inhibition, usual class: inhibitors. 0.031% of 330,000 active; note: potency is the fitted concentration of half-maximal effect; % is set by controls: 0 for no effect and ±100 for the full control effect; nearly all actives have a fitted effect of over 80% in size
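ATPase read-out: TR-FRET ADP immunoassay (anti-ADP Eu cryptate vs ADP-d2), ex 320 nm, em 590/665 nm; signal drops as ADP forms. Enzyme 25 nM, ATP 10 uM, 30 min at 37°C after 10 min compound preincubation.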
KCNH2 3.1 inh = qHTS for Inhibitors of KCHN2 3.1: Mutant qHTS | Potassium voltage-gated channel subfamily H member 2, brain isoform KCNH2 3.1 (human) | U2OS KCNH2 3.1, thallium flux FluxOr; hits give low values | activity change, % (tested at about 1.8 µM) | 0.95% of 340,000 active | AID 720553, 2013;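 active = maximum activity change below -70%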;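 note: thallium influx rate constant from kinetic fluorescence after stimulation buffer; % is set by controls: 0 for no effect and ±100 for the full control effect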
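We transduce U2OS cells with the mutant 3.1 virus, culture them overnight, load FluxOr with Red40 quencher for 45 min, then add stimulation buffer and read kinetically for 2 min to derive a normalized rate constant.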
Numbers without * were called inactive; i = inactive; ? = inconclusive; · = no result given. The list is not random: actives were taken first. Their share in the collection is about 1.4%. Unless noted, calls come from the whole dose curve; as a rule, active = well fitted curve in the direction sought with a large enough effect; inconclusive = small, poorly fitted or top-dose-only effect, or another doubt; inactive = no such curve, though single readings can be large; an effect the other way counts as inactive or inconclusive.

SMILES	uPA generation	ASM inhibitor	hERG WT inh	p53 reactivator	MmCpn inh	KCNH2 3.1 inh
CCCOCCOC(=O)C1=C(C)NC(=O)NC1c1cc(Cl)c(O)c(OC)c1 (stereo not given)	6%	0%	-6	-1%	0%	-72*
O=C(Nc1cc(=O)[nH]c(=O)[nH]1)c1cc(Cl)ccc1Cl	3.5µM*	2%	-13	8%	2%	-3
CCCCCCCCCC[n+]1cccc2c3ccccc3ccc21	0.71µM*	148%	-19	-6%	0%	-10
COc1ccc2sc(-c3ccc(N(C)C)cc3)c(C#Cc3cncn3C)c2c1	?	i	-5	-1%	0%	6
COc1ccc([C@H]2CN(CCc3ccccc3)C(=O)[C@@H]2CC(=O)Nc2ccccc2)cc1	·	·	4	·	·	-6
CCOC(=O)CNC(=O)Nc1cccc(Cl)c1C	4%	11%	0	5%	-1%	-2
CC(=O)Nc1ccc(-c2nnn(CC(=O)c3ccc(F)cc3)n2)cc1Cl	-8%	2%	19	-2%	-9%	1
O=C(CN1CCN(CCC(=O)Nc2ccccc2F)CC1)Nc1ccc(Cl)cc1	0%	0%	-102*	-27%	0%	-108*
O=C(COC(=O)Cc1ccc(Br)cc1)NCc1ccccc1	·	·	6	·	·	-9
Cc1ccc(S(=O)(=O)NN=Cc2ccco2)cc1	·	·	-3	·	·	3
O=C(Nc1ccc(N2CCN(C(=O)c3ccccc3)CC2)c(Cl)c1)c1ccco1	-11%	-7%	2	0%	-2%	-15
COc1cccc(CN2CCN(Cc3cccc(Oc4ccccc4)c3)CC2)c1OC	4%	-4%	6	1%	-5%	3
O=C(O)c1ccc(N/N=C/c2cc3cc4c(cc3nc2Cl)OCCO4)cc1	0.89µM*	1%	5	-3%	-5%	-4
COC(=O)Cn1cnc(C(=O)Nc2ccc(C)c(C)c2)n1	-21%	0%	-5	6%	0%	-73*
O=C1CCN(CCc2ccccc2)CCN1[C@H](COc1ccccc1)Cc1ccccc1	10%	14%	-257*	·	-6%	-100*
CCc1nnc(NS(=O)(=O)c2ccc(NC(=O)c3ccc([N+](=O)[O-])s3)cc2)s1	·	·	2	·	·	3
O=C(CCCCCn1c(=O)[nH]c2ccccc2c1=O)NCCCN1CCN(c2ccccc2F)CC1	-1%	35%	?	-1%	3%	-70*
COc1ccc2nc(N(CCN(C)C)C(=O)/C=C/c3cccs3)sc2c1	10µM*	-6%	8	-3%	-1%	-21
CC(=O)CSc1nc2nccnc2[nH]1	·	·	-6	·	·	2
CCCCOP(=O)(OCCCC)C1(NS(=O)(=O)c2ccccc2)C=CC(=O)c2ccccc21 (stereo not given)	-20%	0%	-12	-25%	0%	-82*
CCOc1ccc(-c2nnc(NC(=O)C3CCCC3)o2)cc1	0%	-3%	8	?	-1%	-25
Oc1ccc(/C=N/Nc2ccc(C(F)(F)F)cn2)cc1	-8%	10%	1	8%	-2%	-14
COc1cc(/C=C(\C#N)C(=O)Nc2cccc(C(=O)O)c2)ccc1OCc1ccc(Cl)cc1	-6%	-1%	-92*	·	0%	-12
